# Laboratory results as given in PubChem BioAssay (NCI).
# This is part of a sample that, as a whole, favours compounds with a hit. Of some 83,000 tested, about 20% had one in any assay.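 Cells were grown in 96-well plates and exposed to the test compound at a single concentration for 48 hours; results are reported as percent growth, with values below 10 considered active.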 Active and inactive are the calls of the source.
# System: HL-60(TB) leukemia
# Assay: NCI-60 one-dose screen, 48 h (100 = growth as untreated, 0 = no growth, -100 = all killed)
# Conditions: 10 µM unless noted
row,Structure (SMILES),growth
1,COc1ccc2nc(Nc3cccc(NC(=O)c4ccc(CN5CCN(C)CC5)c(C(F)(F)F)c4)c3)ccc2c1,-47.8% (active)
2,Cc1nc(N)ncc1-c1ccc2ncnc(N3CCc4cc(F)c(Cl)cc43)c2c1,46.6% (inactive)
3,CC(=O)OCC1OC(OC2C(COC(C)=O)OC(n3cc(COc4ccc5ccc(=O)oc5c4)nn3)C(OC(C)=O)C2OC(C)=O)C(OC(C)=O)C(OC(C)=O)C1OC(C)=O (centres undefined),103% (inactive)
4,Cn1cc(-c2cc(N)n3nc(-c4c[nH]c5ccc(Cl)cc45)cc3n2)c2cccnc21,-59.8% (active)
5,CS(=O)(=O)Nc1ccc(-c2ccc3c(c2)ncn3-c2ccc(NC(=O)Nc3ccc(Br)cc3)cc2)cc1,-42% (active)
6,COc1ccc(-c2cc(C(=O)OCc3ccc(Br)cc3)nn2-c2ccc(S(C)(=O)=O)cc2)cc1OC,83.6% (inactive)
7,Cc1nn(-c2ccccc2)c2nc(C)n(CC(=O)N/N=C/c3ccccc3O)c(=O)c12,7.2% (active)
8,CC(C)(C)C(=O)C1CC(C#N)=C2C=Cc3c(ccc4ccccc34)N21 (centres undefined),108% (inactive)
9,N#CC1=C(c2cccs2)Nc2c(c(-c3ccccc3)nn2-c2ccccc2)C12C(=O)Nc1ccccc12 (centres undefined),0.7% (active)
10,COc1ccc(C(=O)/C=C/c2cc(F)cc(C(F)(F)F)c2)cc1S(N)(=O)=O,-4.63% (active)
11,Cc1ccc(C2CC(c3ccc(NC(=O)Nc4ccccc4)cc3)=NN2c2ccc(S(C)(=O)=O)cc2)cc1 (centres undefined),13.4% (inactive)
12,Fc1ccc(N2CC(Cn3c(C(F)(F)F)cc4c(Cl)ncnc43)C2)c(F)c1,-40.3% (active)
13,Cc1ccc2nc3c(nc2c1)c1cc(I)ccc1n3CCN(C)C,13.7% (inactive)
14,CC(=O)Oc1ccccc1C(=O)[Se]C(=NC1CCCCC1)NC1CCCCC1,-17.5% (active)
15,Cn1cc(-c2cc(N)n3nc(-c4c[nH]c5ccc(F)cc45)cc3n2)c2cccnc21,-54% (active)
16,O=C(C1=CNC(=S)NC1c1ccc(O)cc1)c1cc2ccccc2oc1=O (centres undefined),79.5% (inactive)
17,CCc1ccc(SC2c3cc(OC)ccc3Oc3nc(N)c(C#N)c(N)c32)cc1 (centres undefined),-77.8% (active)

row,Structure (SMILES),growth
1,O=C(N=Nc1c(O)[nH]c2ccc(Br)cc12)c1ccc2nc(-c3ccccc3)[nH]c2c1,30.9% (inactive)
2,O=C(CSc1nnc(-c2ccc3nc(-c4ccc(Cl)cc4)[nH]c3c2)o1)Nc1ccc(Cl)cc1,-20.9% (active)
3,Nc1nnc(-c2c[nH]c3ncc(Br)cc23)c(-c2c[nH]c3ccc(Br)cc23)n1,11.2% (inactive)
4,Cn1ncc2c(N)nc(Oc3ccccc3-c3ccccc3)nc21,-18.4% (active)
5,CSc1ccc(NC(=O)c2ccc3nn(/C(C#N)=C/c4ccccn4)nc3c2)cc1,-18.9% (active)
6,Cc1ccc(/C=C/C(=O)c2ccc(NC(=O)CSc3nnc(-c4c[nH]c5ccccc45)n3-c3ccccc3)cc2)cc1,75.5% (inactive)
7,Cn1cc(-c2cc(N)n3nc(-c4cn(C)c5ccccc45)cc3n2)c2cc(Br)ccc21,-32.3% (active)
8,O=S(=O)(Nc1ncccn1)c1ccc(-n2c(-c3ccc(Br)cc3)nc(-c3ccccc3)c2-c2ccccc2)cc1,41.2% (inactive)
9,COc1ccc(C2=NN(c3ccccc3)C(c3ccc(OC)c(OCc4ccccc4)c3)C2)cc1OC (centres undefined),100% (inactive)
10,COc1ccc(/C=C2\C(=O)Nc3ccc(Cl)cc32)cc1OCc1ccccn1,64.7% (inactive)
11,CN(C)c1ccc(/C=C/c2n(Cc3ccc4ccccc4c3)c3ccccc3[n+]2Cc2ccc3ccccc3c2)cc1,-47.1% (active)
12,CCCn1c(=O)c2[nH]c(-c3ccc(OCc4nc5ccc(C#N)cc5[nH]4)cc3)nc2n(CCC)c1=O,95.4% (inactive)
13,O=C(c1ccc(O)cc1)C1[C@H](c2ccc(Cl)cc2)[C@@H](c2ccccc2)NC12C(=O)Nc1ccc(Br)cc12 (some centres undefined),-33.9% (active)
14,COc1ccc(-c2ccnc(SCc3cc4cc(Cl)ccc4[nH]c3=O)n2)cc1,120% (inactive)
15,CN(C)c1nc(NCCNS(=O)(=O)c2ccc(C3=Nc4c(N)nc(N)nc4NC(c4ccc(C(F)(F)F)cc4)C3)cc2)nc(N2CCOCC2)n1 (centres undefined),6.05% (active)
16,CN1CCCN(Cc2ccc(C(=O)Nc3cccc(Nc4ccc5c(O)cccc5n4)c3)cc2C(F)(F)F)CC1,-7.86% (active)
17,O=C1c2c(c3c4cc(F)ccc4oc3c3[nH]c4ccc(Br)cc4c23)C(=O)N1O,16.9% (inactive)
